In ChEMBL document CHEMBL4513216, “Probing the Open Global Health Chemical Diversity Library for Multistage-Active Starting Points for Next-Generation Antimalarials” (ACS Infect Dis, 2020):
About 2,700 (4%) of roughly 68,000 compounds showed an effect of 50% or more. The full list was thinned out, with strong results kept by preference.

The compounds below were run on Plasmodium berghei (assay: Screen against P. berghei liver stage (PbLuc), transformed with Luciferase, at 2uM). Conditions: tested at 2 uM.
Assay type: functional, HepG2
In the case of `c1cc(-c2cscn2)cc(N2CCC(NCCc3cccs3)CC2)c1`, the INHIBITION is reported as -15.42%.
`OC(CNCCn1cccn1)c1cccc(Br)c1` (stereo not drawn) was tested, and the INHIBITION was -69.91%.
With `CCCC(C)NC(=O)CCN1C(=O)CCc2cc(F)ccc21` (stereo not drawn) the INHIBITION was 6.92%.
Work on `CC(CC(=O)Nc1ncn(CC(=O)NCc2ccccc2)n1)C1CC1` (stereo not drawn) yielded an INHIBITION of -1.21%.
`O=C(Nc1cc(-c2ccccc2)on1)N1CC[C@H](O)C1` showed an INHIBITION of -9.71%.
`CCOc1ccccc1N1CCN(C(=O)NCc2cc[nH]n2)CC1` showed an INHIBITION of 56.02%.
Compound `C[C@H](c1ccc(F)cc1)n1c(C2CCN(C)CC2)n[nH]c1=O` has an INHIBITION of 72.05%.
`CCC(NC(=O)C1CCN(S(C)(=O)=O)CC1)c1ccc(OC)cc1` (stereo not drawn) showed an INHIBITION of 19.7%.
With `COc1cc(C)nc(N2CCN(C(=O)CN(C)C(C)C)CC2)n1` the INHIBITION was 10.22%.
For `Cc1cc(NC(=O)CN2CCCC2c2noc(C)n2)n(C(C)(C)C)n1` (stereo not drawn), the INHIBITION was 7.71%.
Work on `N#CCCN(Cc1ccco1)C(=O)c1ccc(OCC2CC2)cc1` yielded an INHIBITION of -5.51%.
With `CC(C)N(C)Cc1cnc2n1CCN(S(=O)(=O)c1ccccc1)C2` the INHIBITION was 29.3%.
`CO[C@H]1CCN(C(=O)c2cc(C)on2)C[C@@H]1Cc1ccccc1` gave an INHIBITION of 59.5%.
In the case of `CC(c1cccc(F)c1)N1CCN(Cc2nccn2C)CC1` (stereo not drawn), the INHIBITION is reported as 0.46%.
In the case of `CCOC(=O)N1CCN(C(=O)c2cc(-c3ccc(C)cc3)on2)CC1`, the INHIBITION is reported as 21.28%.
`CCC(=O)N1CCN(c2nc(C)nc3c(C)nn(C)c23)CC1` was tested, and the INHIBITION was 13.72%.
For `COCCN(Cc1nc2c(cnn2C)c(=O)[nH]1)Cc1ccco1`, the INHIBITION was -16.42%.
`Cc1n[nH]c(C2CN(CC(=O)NCCC3=CCCCC3)CCO2)n1` (stereo not drawn) was tested, and the INHIBITION was 1.27%.
Work on `Cc1ncc(-c2ccnc(NCCO)n2)c(C2CCCCC2)n1` yielded an INHIBITION of -38.58%.
For `Cc1cc(C)c(CNC(=O)N2CCN(c3ccccn3)CC2)c(=O)[nH]1`, the INHIBITION was 7.64%.
With `Cc1cccc(CNC[C@H]2Cn3ccnc3CO2)n1` the INHIBITION was 9.42%.
In the case of `Cc1ccc(F)cc1NC(=O)NCC(C)N1CCOCC1` (stereo not drawn), the INHIBITION is reported as -0.54%.
`CC(C)OCc1cccc(NC(=O)N(C)Cc2ncnn2C)c1` gave an INHIBITION of 31.51%.
`CCOc1cc(CNC(=O)c2cnn(CC)c2C(F)(F)F)ccn1` was tested, and the INHIBITION was -61.54%.
`O=C(NCC(F)(F)F)c1ccncc1` gave an INHIBITION of 8.22%.
In the case of `CC(C)OCCSCc1nnc(-c2cccc(F)c2)o1`, the INHIBITION is reported as 55.39%.
`CCCS(=O)(=O)N1CCC(Nc2c(F)cc(C#N)cc2F)CC1` was tested, and the INHIBITION was 10.85%.
`O=S(=O)(c1cccs1)N1CCN(Cc2nc(-c3ccco3)cs2)CC1` was tested, and the INHIBITION was 29.89%.
For `COc1cccc(CC(=O)N2CCC(NCc3c[nH]nc3C)CC2)c1`, the INHIBITION was 55.06%.
`COC(=O)CSc1nnc(CCNC(=O)OC(C)(C)C)o1` showed an INHIBITION of 25.59%.
In the case of `CCOc1ncccc1NC(=O)N1CCN(c2cccc(C)c2C)CC1`, the INHIBITION is reported as 30.91%.
With `CCc1ncncc1C(=O)NCCNC(=O)c1ccc(C)c(F)c1` the INHIBITION was -18.39%.
`COc1cc(N2C[C@H]3CCC[C@@H](CN4CCOCC4)[C@H]3C2)ncn1` was tested, and the INHIBITION was 36.75%.
`CC[C@@H](CO)NC(=O)c1cc(COc2ccc(OC)cc2Cl)[nH]n1` was tested, and the INHIBITION was 69.67%.
Compound `Cn1nc(C2CCCN(Cc3ccc(F)c(F)c3)C2)c2nccnc21` (stereo not drawn) has an INHIBITION of 38.65%.
Compound `CC(=O)N1CCC(NC(=O)c2cc(Cl)ccc2-n2cnnn2)CC1` has an INHIBITION of 53.19%.
`O=C(C1CCC2(CCN(Cc3cccnc3)CC2)CO1)N1CCCC1` (stereo not drawn) showed an INHIBITION of -84.83%.
`Cc1nccn1CCN(C)C(=O)C1CCN(C(=O)C2CCC2)CC1` was tested, and the INHIBITION was 20.45%.
In the case of `CN1[C@@H]2CC[C@H]1CN(C(=O)c1ccc(-c3ccccc3)[nH]1)CC2`, the INHIBITION is reported as 21.95%.
Work on `O=C(NC1CCCC1)c1nc(COc2ccc3c(c2)OCO3)no1` yielded an INHIBITION of -11.86%.
`CC(C)Nc1nc2c(s1)C(=O)CN(CC1CC1)C2` gave an INHIBITION of -17.3%.
`CCc1ccc(NC(=O)N2C[C@@H]3C[C@H](C(=O)NC4CCC4)[C@H](C2)O3)cc1` was tested, and the INHIBITION was 25.08%.
For `N#Cc1ccc(N2CCCC3(CCC(=O)N3CC3CC3)CC2)nc1` (stereo not drawn), the INHIBITION was -16.78%.
In the case of `c1ncn(CC2CCCCN2Cc2noc(C3CC3)n2)n1` (stereo not drawn), the INHIBITION is reported as 62.13%.
With `CC(=O)c1ccc(CNC(=O)c2cc(C#N)cn2C)nc1C` the INHIBITION was -2.44%.
For `CN1CC(=O)N(c2ccsc2)CC12CCN(C(=O)c1ccccc1)C2` (stereo not drawn), the INHIBITION was 37.45%.
`Cc1nc(C)n(CC(C)C(=O)N2CCC(NS(C)(=O)=O)CC2)n1` (stereo not drawn) showed an INHIBITION of 5.85%.
Compound `NC(=O)CN1CCCC(CCCc2ccccn2)(C(N)=O)C1` (stereo not drawn) has an INHIBITION of 12.8%.
Compound `Cn1nc(C2CC2)c2c1NC(=O)CC2c1ccc(CN2CCCCC2)s1` (stereo not drawn) has an INHIBITION of 22.63%.
Work on `Cc1nnsc1C(=O)NCc1cccnc1N1CCCC(O)C1` (stereo not drawn) yielded an INHIBITION of 41.59%.
For `CC(C)CNC(=O)c1ccc(NC(=O)NC(C)c2ccccn2)cc1` (stereo not drawn), the INHIBITION was -17.17%.
`Cc1cc(NC(=O)CNC2CCCN(c3cccnn3)C2)on1` (stereo not drawn) gave an INHIBITION of -3.06%.
`CN(Cc1ccsc1)C(=O)c1ccc(C2CCCO2)s1` (stereo not drawn) was tested, and the INHIBITION was -15.11%.
With `CC(C)(C)Oc1ccc(CN)c(C(F)(F)F)c1` the INHIBITION was 50.01%.
With `O=C([C@@H]1COC[C@H]2CN(C3CCOCC3)C[C@H]21)N1CCCCO1` the INHIBITION was 59.77%.
Compound `CCS(=O)(=O)N1CCOC2(CCCN(c3cccc(C#N)c3)C2)C1` (stereo not drawn) has an INHIBITION of 56.76%.
Work on `CS(=O)(=O)c1ccc(Cl)c(NC(=O)NCCC2=CCCCC2)c1` yielded an INHIBITION of 36.66%.
With `Cc1cnc(C(=O)N2C[C@@H]3CC[C@H]2CN(c2cnccn2)C3)cn1` the INHIBITION was 53.98%.
For `COC(=O)CNC(=O)CSCc1nc(O)c2cc(C(C)C)sc2n1`, the INHIBITION was 5.36%.
In the case of `Cn1c(CS(=O)(=O)Cc2ccc(Cl)cc2)cc(=O)n(C)c1=O`, the INHIBITION is reported as 26.34%.
`CCCN1CCCC2(CCN(S(=O)(=O)N3CCC(OC)CC3)C2)C1=O` (stereo not drawn) showed an INHIBITION of -46.38%.
With `CCc1nc(CC(=O)N2CCCCC2Cn2cccn2)cs1` (stereo not drawn) the INHIBITION was 21.12%.
With `O=C(C1CCCN1Cc1nc(-c2ccco2)no1)N1CCSCC1` (stereo not drawn) the INHIBITION was 58.05%.
For `OC(CNCCn1cccn1)c1ccc(C(F)(F)F)cc1` (stereo not drawn), the INHIBITION was -33.92%.
For `CCc1nc(C)c(C(=O)NCC2COc3cc(OC)ccc3C2)o1` (stereo not drawn), the INHIBITION was 76.56%.
With `CC(=O)NCCc1ccc(S(=O)(=O)N(C)C(C)C(C)(C)C)s1` (stereo not drawn) the INHIBITION was 32.1%.
`c1c[nH]c(-c2cn(CCSc3cnn[nH]3)nn2)n1` gave an INHIBITION of 11.19%.
In the case of `CN1CCN(C=C2N=C(c3cc(-c4ccc(F)cc4)n[nH]3)ON2)CC1`, the INHIBITION is reported as 22.39%.
`CC1CCN(CCCNS(=O)(=O)c2cc(F)cc(F)c2)CC1` gave an INHIBITION of 14.52%.
`Cn1cc(CN(CC2(O)CNCCOC2)C2CCCCC2)cn1` (stereo not drawn) gave an INHIBITION of 0.17%.
With `Cc1ncsc1CNC(=O)N1CCN(Cc2ccccc2)C[C@H]1C` the INHIBITION was 37.41%.
Compound `O=C([C@H]1COC[C@H]2CN(C3CCOCC3)C[C@H]21)N1CCCCO1` has an INHIBITION of -3.25%.
`CC(C)c1nnc(NC(=O)CCC(=O)NCC2CCCO2)s1` (stereo not drawn) gave an INHIBITION of 4.39%.
Work on `c1csc(-c2nc(CN3CCOC(Cn4cncn4)C3)co2)c1` (stereo not drawn) yielded an INHIBITION of 71.48%.
With `O=C1COc2c(cccc2C(=O)N2CCCC2Cn2cccn2)N1` (stereo not drawn) the INHIBITION was 24.56%.
`CCc1nnc(NC(=O)N(CCOC)Cc2ccc(C)o2)s1` was tested, and the INHIBITION was 83.98%.
Work on `CNC(=O)N1CC[C@@H]2CN(Cc3cccnc3)S(=O)(=O)[C@@H]2CC1` yielded an INHIBITION of -23.02%.
Work on `Cn1cc(CN2CCC3(CC2)CN(C(=O)c2cnccn2)CCO3)cn1` yielded an INHIBITION of 2.22%.
Compound `Cn1ccnc1CN1CCOC(Cc2ccccc2)C1` (stereo not drawn) has an INHIBITION of -19.43%.
Work on `CCCn1cnc2c1CN(S(=O)(=O)Cc1ccccc1)[C@H](C(=O)OC)C2` yielded an INHIBITION of 60.6%.
Work on `CC(C)CC(=O)N1CCCC1c1cc(CO)[nH]n1` (stereo not drawn) yielded an INHIBITION of 31.92%.
With `Cc1cc(C(F)(F)F)n2nc(C3CCCN3C3CCSCC3)cc2n1` (stereo not drawn) the INHIBITION was 36%.
Compound `Cc1csc(CCCNC(C)CC(=O)Nc2cccc(C)c2C)n1` (stereo not drawn) has an INHIBITION of -77.68%.
`O=C(c1ccc(F)cc1Cl)N1CCC(Nc2cccnn2)CC1` showed an INHIBITION of 8.37%.
`COc1ccc(CN2CCC(CO)(Cc3ccc(Cl)cc3)CC2)c(O)c1` showed an INHIBITION of 36.34%.
`Cc1ncsc1CN1C[C@@H]2CC[C@H]1CN(Cc1ccccc1)C2` was tested, and the INHIBITION was 15.68%.
`Cc1nc2ccc(Cl)cn2c1CN1CCN(S(=O)(=O)N2CCCC2)CC1` showed an INHIBITION of -21.9%.
Compound `CC(C)c1nn(C)c(N(C)C)c1CNCc1ccc2c(c1)OCCO2` has an INHIBITION of 66.2%.
Compound `CCn1cc(S(=O)(=O)NCC(OC)c2ccccc2)cn1` (stereo not drawn) has an INHIBITION of 58.12%.
`CCC(Nc1nnnn1-c1ccccc1)C(=O)Nc1nc(C)cs1` (stereo not drawn) was tested, and the INHIBITION was -13.81%.
For `Cc1csc(NC(=O)CN2CCc3c(nc(C4CC4)n3C)C2)n1`, the INHIBITION was -1.02%.
`O=C(NCCn1cccc1)C1CCC(=O)N(C2CCCC2)C1` (stereo not drawn) showed an INHIBITION of 10.75%.
Compound `O=C1CC[C@@H](C(=O)N2CCc3[nH]nc(COc4cccc(Cl)c4)c3C2)N1` has an INHIBITION of 51.85%.
`CCCC(=O)Nc1ccc(CC(=O)N(CC)CC2CCCCO2)cc1` (stereo not drawn) gave an INHIBITION of -5.44%.
In the case of `CCCS(=O)(=O)N1CCC2(CC1)CCn1c(-c3cnn(C)c3)cnc12`, the INHIBITION is reported as 18.05%.
With `O=C(NCC(F)(F)F)C1CSCN1S(=O)(=O)c1ccccc1F` (stereo not drawn) the INHIBITION was 14.06%.
Work on `O=C(NCC1CC1)C1CN(C(=O)c2ccncc2)CC12CCOCC2` (stereo not drawn) yielded an INHIBITION of -12.21%.
`CN(Cc1nc2c(cnn2C)c(=O)[nH]1)Cc1ccco1` showed an INHIBITION of 27.5%.
Compound `CCn1cc(CN2CCN(CC(O)c3ccc(C)cc3C)CC2)cn1` (stereo not drawn) has an INHIBITION of 35.73%.
With `Cc1cnn(CC(=O)NCC2CCN(c3cc(Cl)ccc3C)C2)c1` (stereo not drawn) the INHIBITION was 80.06%.
With `CN(C)[C@@H]1CN(C(=O)COc2cccc(F)c2)C[C@H]1O` the INHIBITION was -0.83%.
`O=C1CC[C@H]2CN(Cc3cccc(F)c3)CC[C@H]2N1CCc1c[nH]cn1` was tested, and the INHIBITION was -13.3%.
`CCOc1c(OC)cc(C=Cc2ncc(C(=O)NC)s2)cc1OC` gave an INHIBITION of 39.56%.
